Compounds with a hit are over-represented: about 4.2% of the library has one in this group of screens.
GDH-TPI inh: inhibits GDH-TPI coupling enzymes, artifact for Mtb FBA screen; AID 588335; 360,000 tested, 1.2% active; inhibition, % at 4.8 µM; GDH-TPI coupled enzyme counterscreen, NADH absorbance;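 also: 0% = DMSO wells and 100% = wells lacking the enzyme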
CCHF vOTU inh: CCHFV vOTU protease inhibition | inhibition, % at 11.5 µM | Pep-AMC fluorescence | 370,000 tested, 0.55% active; also: 0% = vehicle wells with enzyme and 100% = no enzyme wells
Mtb bLac sens: beta-lactam sensitization of Mtb H37Rv; 330,000 tested, 0.27% active; M. tuberculosis H37Rv growth with meropenem, percent inhibition; inhibition, % at 25 µM; call rule not given here;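 also: growth measured after seven days incubation then overnight dye step; 0% = bacteria only wells and 100% = bacteria with antibiotic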
RecA intein inh: inhibitors of M. tuberculosis RecA intein splicing; 290,000 tested, 0.75% active; inhibition, % (test concentration not listed); P9WHJ3; cell-free RecA intein splicing, fluorescence; in the data active = inhibition above about 30%;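 also: 0% = vehicle wells and 100% = reference inhibitor control wells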
FBA Mtb inh: inhibits M. tuberculosis FBA enzyme. P9WQA3. purified M. tuberculosis FBA, fluorescence read-out. inhibition, % at 1 µM. 360,000 tested, 2.3% active; in the data active = inhibition above about 27%;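 also: 0% = vehicle and 100% = reference inhibitor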
Target sequence (P9WQA3 whole entry, looked up): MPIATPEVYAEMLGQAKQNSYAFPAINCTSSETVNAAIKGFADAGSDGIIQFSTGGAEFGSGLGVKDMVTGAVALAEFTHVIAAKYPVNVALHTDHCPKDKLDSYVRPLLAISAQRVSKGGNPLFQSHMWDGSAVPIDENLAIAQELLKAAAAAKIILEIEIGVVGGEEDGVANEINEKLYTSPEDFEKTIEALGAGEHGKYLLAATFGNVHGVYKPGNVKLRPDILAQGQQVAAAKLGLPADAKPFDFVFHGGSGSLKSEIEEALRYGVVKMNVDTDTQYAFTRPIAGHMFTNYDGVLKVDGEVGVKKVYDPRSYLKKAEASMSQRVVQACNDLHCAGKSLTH
Active calls of the source: *; · = no result shown; + = active, no number. Rule as the data show it, unless noted: active = inhibition above about 30%; inactive = the rest.

SMILES | GDH-TPI inh | CCHF vOTU inh | Mtb bLac sens | RecA intein inh | FBA Mtb inh
CCC(=O)c1ccc(N2CCN(C(=O)c3cccs3)CC2)c(F)c1 | 32.2* | -14.0 | 2.2 | 2.5 | 2.3
O=C1C=C(NCCc2cc(Br)c(O)c(Br)c2)C(=O)c2ncccc21 | 0.0 | 108.1* | · | · | -3.0
CN(C)N1C(=O)/C(=C/c2ccco2)SC1=Nc1ccccc1 | 40.1* | 3.9 | -4.1 | 0.6 | 4.7
CCOC(=O)c1cc2c(=O)n3cccc(C)c3nc2n(CCCOC)c1=NC(=O)c1cccnc1 | 19.5 | -194.8 | 0.5 | -391.1 | +
Cc1ccc(C)c(NC(=O)C2CCCN2S(=O)(=O)c2cccc3cccnc23)c1 (configuration not stated) | · | 1.1 | · | · | ·
O=C(CSc1nnc(-c2ccccc2)n1-c1ccc(Cl)cc1)c1ccc(F)cc1 | · | 7.2 | · | · | ·
Cc1occc1-c1nnc(SCC(=O)NCc2ccc(Cl)cc2)n1-c1ccccc1 | · | 4.6 | · | · | ·
CN=Cc1nc(-c2ccccc2)oc1O | 59.1* | 24.4 | 0.5 | -2.6 | -1.5
Cc1ccc2c(c1)c(=O)c1c3n2CCN(CC#N)C3CC1 (configuration not stated) | -4.4 | -5.6 | 4.5 | -1.7 | -1.9
COc1cc(-c2ccc3c(=O)c4ccccc4n(C)c3c2)cc(OC)c1OC | 1.8 | 4.7 | 5.2 | -22.8 | 19.9
Cc1ccc(CN2CCCCC(NC(=O)Nc3ccccc3-c3ccccc3)C2=O)cc1 (configuration not stated) | · | 13.7 | · | · | ·
CCN(CC)c1ccc(/C=N/NC(=O)c2ccc3nc[nH]c3c2)cc1 | 60.0* | -0.8 | 4.4 | -4.4 | -1.1
O=C(O)c1ccc(N/N=C2/CCCc3ccccc32)cc1 | 79.2* | 24.7 | 14.4 | -3.0 | 1.8
COc1ccc(-c2cc(=NCCC(=O)O)c3cc(C)ccc3o2)cc1 | 25.6 | -398.3 | · | -82.2 | +
Cc1noc(/C=C/c2ccccn2)c1[N+](=O)[O-] | 36.4* | -1.9 | 91.3 | 0.7 | -3.1
COc1ccc(-c2cc(-c3ccccc3)nc(=O)[nH]2)cc1 | 13.9 | -204.2 | -4.1 | -0.8 | +
Cc1ccc(/C=N/NC(=O)c2ccc3c(c2)OCCO3)s1 | 13.2 | -0.5 | 6.0 | 0.3 | -5.2
COc1ccc(/C=N/Nc2ncnc3c2[nH]c2ccc(C)cc23)c(OC)c1OC | 6.6 | -3.7 | 21.9 | -5.5 | 3.3
COC(=O)C1=C(C)N(C)C(=NCc2ccc(OC)cc2)NC1c1ccccc1 (configuration not stated) | · | -0.1 | · | · | ·
O=C(COc1cc2oc(=O)c3c(c2cc1Cl)CCCC3)NCc1cccnc1 | 0.4 | 1.4 | -1.4 | 1.0 | 2.4
O=C(CN1CCN(Cc2ccccc2)CC1)N/N=C/C=C/c1ccco1 | 33.5* | 8.6 | 44.3 | -1.0 | 0.3
CC(/C=N/NC(=O)Cc1cccn1C)=C\c1ccco1 | 39.6* | 15.9 | 0.6 | 2.4 | -1.7
O=C1c2cccc3cccc(c23)C(=O)N1/N=C/c1ccc(O)cc1O | 46.5* | -0.9 | -1.3 | 1.5 | -6.4
Cc1nn(-c2ccccc2)c2sc(C(=O)NC3CCCc4ccccc43)cc12 (configuration not stated) | · | -1.7 | · | · | ·
CN[C@H]1C[C@H]2c3[nH]c4cccc(-c5cccc(C)c5)c4c3CCN2C(=O)[C@H]1[C@H](C)O | · | -7.3 | · | · | ·
SMILES | GDH-TPI inh | CCHF vOTU inh | Mtb bLac sens | RecA intein inh | FBA Mtb inh
CC(=O)NCc1ccc(C(=O)CCl)cc1 | -2.5 | 8.9 | 3.1 | 23.0 | 4.1
Cc1ccc2cc(C#N)c(NCc3ccco3)nc2c1 | 5.0 | -2.5 | -9.4 | -3.6 | 116.1*
O=C(c1ccc(Cl)cc1[N+](=O)[O-])N1CCOCC1 | -3.5 | 4.5 | 4.0 | 0.6 | 1.0
CCOC(=O)Cc1cc(=O)n2[nH]c(-c3ccccc3)cc2n1 | 3.9 | · | 8.5 | · | 22.2
COCCn1c(C)cc(/C=C2\NC(=S)N(C)C2=O)c1C | 36.5* | 7.7 | 7.7 | · | -16.4
Cc1nn2cc(-c3ccc(Cl)cc3)nc2s1 | 16.8 | 8.3 | 9.0 | 1.3 | -0.3
c1ccc(C2=NN(c3ccccc3)C(c3ccco3)C2)cc1 (configuration not stated) | 8.0 | -34.9 | -2.2 | -0.2 | 126.0*
CCC1(OC(=O)CN)C(=O)OCc2c1cc1n(c2=O)Cc2cc3ccccc3nc2-1 (configuration not stated) | 29.0 | · | 3.4 | -39.5 | +
CCCCC(CC)COCCCN=Cc1c(O)[nH]c(=S)[nH]c1=O (configuration not stated) | 39.1* | 4.6 | -2.6 | -1.2 | 0.9
N#Cc1cc(-c2ccccc2)nc(NN)n1 | 32.0* | 11.2 | -5.2 | -6.4 | -2.3
Cc1ccc(C2C(C#N)=C3N=C(N)c4ccccc4N3C3=C2C(=O)CCC3)cc1 (configuration not stated) | 30.9* | 7.7 | 80.9 | 1.2 | -2.6
Cn1c(N)c(N=O)c(=O)n(C)c1=S | 43.0* | 12.8 | · | · | -2.0
CCOc1ccc(/C=C/C(=O)N(CC)CC(=O)Nc2c(F)cccc2F)cc1OC | 31.9* | -8.9 | · | · | 9.9
CCOc1cccc2cc(C(=O)NCc3ccc(Cl)cc3)c(=N)oc12 | 2.7 | 22.2 | 23.9 | 1.1 | -0.6
COc1ccc(C2=NN(C(=O)c3cccs3)C(c3ccccc3OC)C2)cc1OC (configuration not stated) | 34.1* | -6.5 | 23.6 | -0.2 | 2.6
O=C(Nc1nc2ncccn2c1-c1ccc(F)c(F)c1)c1ccccc1 | · | -16.1 | · | · | ·
COC(=O)[C@]12C[C@H](CC(=O)NCc3cccs3)C(=O)N(Cc3cccc4ccccc34)C1=C[C@H](C(C)(C)C)O[C@@H]2C | · | 14.6 | · | · | ·
Cc1ccc(C)c(-c2ccc(=O)n(Cc3cccc(Br)c3)n2)c1 | 3.2 | 0.8 | 54.4 | 30.0* | 0.8
COc1ccc(S[C@]2(C(=O)N3CCCC3)CC(=O)N(C(=O)CCc3ccccc3)[C@@H]2c2ccc(OC)cc2)cc1 | · | 2.2 | · | · | ·
CCCCCN1CCCCC(NC(=O)c2cc(OC)c(OC)c(OC)c2)C1=O (configuration not stated) | · | 1.3 | · | · | ·
O=C(Oc1ccc2ccc(=O)oc2c1)c1ccc([N+](=O)[O-])cc1 | -2.4 | -309.8 | 0.7 | -13.1 | 183.0*
CC1=C(C(=O)Nc2cccc(C(=O)NC3CCCC(C)C3C)c2)SCCO1 (configuration not stated) | -1.7 | 8.6 | 3.0 | 5.4 | 3.3
COc1ccc(C(=O)NCC(=O)N/N=C/C(C)=C/c2ccco2)cc1OC | 41.1* | 2.6 | 95.0 | 0.4 | -1.7
Cc1cc(=O)oc2cc(OCC(=O)NCCCN3CCCC3=O)c(Cl)cc12 | 5.5 | 5.0 | -7.0 | -2.3 | 6.2
CN1CCCN(C(=O)CSc2nnc(-c3cccnc3)n2C2CCCCC2)CC1 | · | -4.0 | · | · | ·
SMILES | GDH-TPI inh | CCHF vOTU inh | Mtb bLac sens | RecA intein inh | FBA Mtb inh
O=C(CSC1=NNC(c2ccccn2)S1)Nc1ccc(C(F)(F)F)cc1 (configuration not stated) | 32.4* | 1.6 | 19.7 | 0.7 | -2.0
COC(=O)[C@H](C(C)C)N(Cc1cn(CC2CCCCC2)nn1)S(=O)(=O)c1ccc(F)cc1Br | · | 17.5 | · | · | ·
O=C(NCC1COCCO1)C1CCN(S(=O)(=O)c2cccs2)CC1 (configuration not stated) | · | -8.1 | · | · | ·
Nc1cc(C(F)(F)F)ccc1C(=O)O | 9.1 | -25.5 | -4.9 | -7.5 | 76.2*
C=C(C)c1cccc(C(C)(C)NC(=O)Nc2ccc(OC)nc2)c1 | 1.1 | 4.7 | 10.5 | 2.9 | 148.5*
COc1cc(/C=N/N=C2/NC(=O)C(c3ccccc3)S2)ccc1O (configuration not stated) | 53.7* | -0.6 | 1.5 | -8.2 | -4.5
O=C(NCCN1C(=O)S/C(=C\c2ccc(OC(F)F)cc2)C1=O)C1=COCCO1 | 40.6* | · | 1.2 | 5.1 | 3.6

Source: PubChem (several laboratories)
